Laboratory results taken from PubChem BioAssay (EPA / NIEHS).
Activity calls are given as the source filed them. The calls were made as follows: active = hit-call score of the fitted dose curve at least 0.9, where 1 is the maximum; inactive = score below 0.9.

Read-out: growth arrest and DNA damage 45 (GADD45A), GADD45A (gene 1647)
Assay: LTEA_HepaRG_GADD45A: Life Technologies and Expression Analysis (LTEA) Assay for growth arrest and DNA damage 45 (GADD45A) using HepaRG (AID 2283458)
Conditions: mRNA level, 48 h; actives raise or lower the signal
Summary of the method: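 Transcript induction or loss, quantified by TaqMan qRT-PCR against three housekeeping genes, is the read-out. HepaRG cells received chemicals for 48 h across eight half-log concentrations from 100 uM in 0.5% DMSO; gain and loss fitted relative to DMSO.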

Structure (SMILES)	outcome	AC50
CCCCCCCCO	inactive	
CC(=O)c1ccc2c(c1)[C@H](NC(=O)c1ccc(F)cc1)[C@@H](O)C(C)(C)O2	inactive	
CC1(C)C(=O)N(Br)C(=O)N1Br	inactive	
CCNc1ccccc1	inactive	
COc1ccc(/C=C/S(=O)(=O)NC(=O)c2ccc(C)cc2Cl)cc1	inactive	
CC(C)CCO	inactive	
O=C(O)CCN(C1(C(=O)NO)CCCC1)S(=O)(=O)c1ccc(Oc2ccc(F)cc2)cc1	inactive	
C=CC(=C)CCC=C(C)C	inactive	
CC(O)CN(CCN(CC(C)O)CC(C)O)CC(C)O (centres undefined)	inactive	
CCCN(C1CCN(C(=O)C2CCNCC2)CC1)[C@@H]1CCc2ccc(OC)cc2C1	inactive	
CCc1cc(SCc2sc(-c3ccc(C(F)(F)F)cc3)nc2CN2CCN(c3ccc(OC)cc3)CC2)ccc1OCC(=O)O		8.67 µM (active)
CCOc1cccc(-n2cc(C(=O)N3CCN(c4cc(C(=O)O)c5ccccc5c4)CC3)nc2-c2ccc(C)cc2)c1		13.4 µM (active)
O=C(O)CC(O)C(=O)O (centres undefined)	inactive	
O=C(O)c1cc(N=Nc2ccc(S(=O)(=O)Nc3ccccn3)cc2)ccc1O	inactive	
C[C@](N)(Cc1ccc(O)c(O)c1)C(=O)O	inactive	
On1ccccc1=S	inactive	
Cn1c(=O)c2c(ncn2C)n(C)c1=O	inactive	
O=C(OC[C@H]1O[C@@H](OC(=O)c2cc(O)c(O)c(OC(=O)c3cc(O)c(O)c(O)c3)c2)[C@H](OC(=O)c2cc(O)c(O)c(OC(=O)c3cc(O)c(O)c(O)c3)c2)[C@@H](OC(=O)c2cc(O)c(O)c(OC(=O)c3cc(O)c(O)c(O)c3)c2)[C@@H]1OC(=O)c1cc(O)c(O)c(OC(=O)c2cc(O)c(O)c(O)c2)c1)c1cc(O)c(O)c(OC(=O)c2cc(O)c(O)c(O)c2)c1		3.26 µM (active)
CCCCCCc1ccc(O)cc1O	inactive	
Nc1nc2ncc(CNc3ccc(C(=O)N[C@@H](CCC(=O)O)C(=O)O)cc3)nc2c(=O)[nH]1	inactive	
CC(C)CC(C)(O)C#CC(C)(O)CC(C)C (centres undefined)	inactive	
CCOC(=O)COc1ccc2c(c1)CC(NCC(O)c1cccc(Cl)c1)CC2 (centres undefined)	inactive	
CC1=CC(=O)CC(C)(C)C1	inactive	
CC[C@H]1OC(=O)[C@H](C)[C@@H](O[C@H]2C[C@@](C)(OC)[C@@H](O)[C@H](C)O2)[C@H](C)[C@@H](O[C@@H]2O[C@H](C)C[C@H](N(C)C)[C@H]2O)[C@](C)(O)C[C@@H](C)C(=O)[C@H](C)[C@@H](O)[C@]1(C)O	inactive	
CCOC(=O)c1ccc(C2CCC(NC[C@H](O)COc3ccc(O)c(NS(C)(=O)=O)c3)CC2)cc1 (some centres undefined)	inactive	
Cc1ccc(C)c(O)c1	inactive	
COc1ccc2sc(C(=O)Nc3nnn[nH]3)c(OC(C)C)c2c1		31.4 µM (active)
CCOCCO	inactive	
CC(=O)OC[C@H]1O[C@@](COC(C)=O)(O[C@H]2O[C@H](COC(C)=O)[C@@H](OC(C)=O)[C@H](OC(C)=O)[C@H]2OC(C)=O)[C@@H](OC(C)=O)[C@@H]1OC(C)=O	inactive	
